# From PubChem
# A selection: hits, their analogues and other compounds. The true share with any hit is near 21%.
# Pf growth 96h: Primary qHTS for delayed death inhibitors of the malarial parasite plastid, 96 hour incubation. AID 504834, 2011. hit rate 6.9% among 320,000. P. falciparum luciferase reporter growth, 96 h. Potency, µM (doses to about 28.7 µM), hits mostly inhibitors
#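 Parasite growth measured via integrated firefly luciferase reporter in P. falciparum. Infected erythrocytes at 2% hematocrit, 0.05% parasitemia final were treated 96 hours at 37 C under 5% CO2, and luminescence was read.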
# AMA1-RON2 inh: qHTS for Inhibitors of AMA1-RON; Towards Development of Antimalarial Drug Lead: Primary Screen; Plasmodium falciparum AMA1 (3D7) - RON2 peptide interaction; AlphaScreen AMA1-biotinylated RON2 peptide binding; Potency, µM (top dose mostly 58.2 µM), usual class: inhibitors; hit rate 0.2% among 360,000; AID 720542, 2013; note: nearly all actives have a fitted effect of over 45% in size
#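 AMA1 (3D7) with his tag at 25 nM final met compounds first, then biotinylated RON2 peptide at 25 nM; detection used donor plus acceptor beads, 10 µg/mL apiece, read by AlphaScreen after 30 min at room temperature.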
# Pf growth 48h: Primary qHTS for delayed death inhibitors of the malarial parasite plastid, 48 hour incubation; P. falciparum luciferase growth in erythrocytes, 48 h; Potency, µM (series often up to 28.7 µM), most hits filed as inhibitors; hit rate 5.9% among 310,000; AID 504832, 2011
#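 Luciferase-expressing parasites in RBCs, 2% Hct / 0.1% parasitemia final; RPMI 1640 + 0.5% Albumax; 37 C, 5% CO2, one generation; luminescence read-out, lower signal = inhibition.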
# Shiga toxin inh: A qHTS for Small Molecule Inhibitors of Shiga Toxin; Vero cells, Shiga toxin protein synthesis inhibition reporter; inhibition, % at 38.7 µM; hit rate 9.2% among 290,000; in the data active = inhibition mostly above about 28%, no sharp cut-off; inactive = mostly below about 43%
# CHX counter: Cycloheximide Counterscreen for Small Molecule Inhibitors of Shiga Toxin; cell reporter, cycloheximide protein synthesis inhibition counterscreen; max response, %; hit rate 12% among 300,000; AID 2314, 2010; in the data active = max response mostly above about 13%, no sharp cut-off; inactive = mostly below about 14%; note: read at 38.3 µM for the half of the compounds with a filed dose
# HCV inhibitor: qHTS Assay for Inhibitors of Hepatitis C Virus (HCV); Huh7.5.1 HCVcc-Cre infection, luciferase reporter, 44 h; Potency, µM (series often up to 41.8 µM), most hits filed as inhibitors; hit rate 3.4% among 340,000; AID 651820, 2012
#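 1,000 cells/well; 4 h culture; + compound; + HCVcc-Cre (~0.5 moi); 44 h; luciferase substrate, RT 15 min; read 15 sec.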
# A number is an active result; n = inactive; u = inconclusive; x = no result shown; [ ] = remark or other dose. Unless noted, calls come from the whole dose curve; as a rule, active = well fitted curve in the direction sought with a large enough effect; inconclusive = small, poorly fitted or top-dose-only effect, or another doubt; inactive = no such curve, though single readings can be large; an effect the other way counts as inactive or inconclusive.
SMILES,Pf growth 96h,AMA1-RON2 inh,Pf growth 48h,Shiga toxin inh,CHX counter,HCV inhibitor
O=C(O)c1cccc(-c2ccccc2)c1O,x,n,x,x,x,n
CC(=O)Nc1ccc(-c2csc(Nc3ccc(Cl)cn3)n2)cc1,n,n,n,n,38,u
CCCCN(C=O)c1c(CC)nc2c(OCCOc3ccccc3)cccn12,x,n,x,x,x,x
CC1CC(C)CN(CCOc2ccc(Cl)cc2Cl)C1 (centres undefined),u,n,10.4µM,n,n,n
CCc1nc2ccc(C(=O)Nc3ccc(NC(C)=O)cc3)cn2c1N(CCC(C)C)CCN(C)C,x,n,x,x,x,x
Cc1csc(NC(=O)C2(C)CCN2C(=O)C(C)C)c1C#N (centres undefined),x,n,x,x,x,x
COc1ccc(NC(=O)CN(C)CC(=O)NC(=O)NC2CCCCC2)cc1,n,n,n,x,x,n
O=C(COC(=O)CCN1C(=O)C2CC=CCC2C1=O)Nc1ccc([N+](=O)[O-])cc1 (centres undefined),x,n,x,x,x,n
Cc1cc(C)c(S(=O)(=O)Cc2ccccc2)c(Cl)n1,n,n,n,n,n,n
COc1ccc(CCNC(=O)Cc2c(Cl)cccc2Cl)cc1,n,n,n,n,n,n
CCOC(=O)Cn1cc(Cl)cc(C(=O)Nc2ccccc2)c1=O,n,n,n,n,n,u
C=CCN1C[C@@H](C)N(C(c2ccc(C(=O)N(CC)CC)cc2)c2cccc(OC)c2)C[C@@H]1C (some centres undefined),n,n,1.7µM,x,x,n
CN1C(=O)C(C)(C)c2cc(S(=O)(=O)N3CCC(C(=O)NCc4ccc(Cl)cc4)CC3)ccc21,u,n,u,n,n,u
NS(=O)(=O)c1ccc(-c2c(-c3ccccc3)sc3ccccc23)cc1,n,n,n,x,x,u
COc1ccc(/C=C2\SC(=S)N(CCCC(=O)Nc3ccc(C(=O)O)cc3)C2=O)cc1OC,u,n,11.7µM,n,n,n
O=C(COc1ccc(Cl)cc1)Nc1cnn(Cc2c(Cl)cccc2Cl)c1,u,n,n,n,n,u
O=C(CCc1ccccc1)NCC(=O)N/N=C/c1ccc2c(c1)OCO2,n,n,n,53.2,19.2,n
COc1ccc(NC(=O)CC(C)C)c([N+](=O)[O-])c1,n,n,n,n,n,n
COc1cccc(/C=C/C(=O)Nc2ccc(OC)nc2)c1,n,n,n,88.2,29.8,n
COc1ccc(-c2nnc3n2N=C(c2c(OC)cccc2OC)CS3)c(OC)c1,x,x,x,n,n,x
COc1ccccc1CNCC(O)(c1ccc(F)cc1)c1ccc(F)cc1,4.65µM,n,3.7µM,n,n,u
Cn1/c(=N\NC(=O)c2ccccc2Cl)sc2ccccc21,u,u,n,75.3,30.8,n
O=C(COC(=O)COc1cccc(Br)c1)Nc1ccc(F)cc1F,n,n,n,x,x,n
CCN(CC)C(=O)C1=C(C)N(CCCOC)C(=O)C(CC(=O)NCc2ccco2)C1 (centres undefined),x,n,x,x,x,x
CCc1ccc(NC(=O)CSCCO)cc1,n,n,n,36.8,n,n
SMILES,Pf growth 96h,AMA1-RON2 inh,Pf growth 48h,Shiga toxin inh,CHX counter,HCV inhibitor
COc1cccc(OCc2cc(C(=O)N3CCN(C4CCCC4)CC3)no2)c1,u,n,n,n,n,n
CCC(Sc1nncn1C)C(=O)Nc1nnc(-c2ccccc2Cl)s1 (centres undefined),n,n,n,n,17.4,n
CN(C)c1cccc(C(=O)NC2CCCCCC2)c1,x,n,n,43,40,n
Cc1cccc(C)c1OCc1cc(C(=O)N2CCN(C3CCCC3)CC2)no1,n,n,n,64,35,x
COc1ccc(C(=O)/C=C2\Sc3ccccc3N2C)cc1,n,n,n,n,35,10µM
COC(=O)c1ccc(C)c(NC(=O)CCCN2C(=O)NC(C)(C)C2=O)c1,n,n[11.6 µM],n,x,x,n
COc1ccccc1CNC(=O)Cn1cc(Br)ccc1=O,n,n,n,n,n,n
CC(=O)N1CCN(c2ccc(NC(=O)/C=C/c3ccccc3)cc2)CC1,n,n,u,n,n,n
CCOC(=O)c1ccc(NC(=O)c2cc3c(s2)CCC3)cc1,n,n,u,54,39,7.9µM
O=C(NC(Cc1ccccc1)C(=O)O)C1CCN(S(=O)(=O)c2ccccc2C(F)(F)F)CC1 (centres undefined),n,n,n,n,n,n
COc1ccc(NC(=O)c2cnn(-c3ccccc3)c2C)cc1OC,n,n,n,80,39,n
O=C(NC1CCCCC1)N1CCc2ccccc21,n,n,n,47,28,n
COc1ccc(Cc2c3cc(OC)c(OC)cc3cc[n+]2C)cc1OC,8.3µM,n,u,n,n,n
CCOC(=O)C(O)(c1ccc(N(C)C(=O)c2ccc(Cl)c(Cl)c2)cc1)C(F)(F)F (centres undefined),10.4µM,n,u,n,n,n
Cc1cccc(C)c1OCc1cc(C(=O)N2CCN3CCCC3C2)no1 (centres undefined),n,n,n,44,19,x
O=C(COc1ccc2ccc(=O)oc2c1)NC1CCN(Cc2ccccc2)CC1,n,n,n,n,n,n
COC(=O)C1=C(c2ccc(OC)c(OC)c2)C[C@@H]2CC[C@H]1N2C(=O)NCc1cc(C)oc1C(F)(F)F,u,n,9.3µM,x,x,n
OC(CNCc1ccccc1F)(c1ccc(F)cc1)c1ccc(F)cc1,u,n,u,n,n,u
COC(=O)C1=C(c2cccc(OCc3ccccc3)c2)C[C@@H]2CC[C@H]1N2C(=O)NCc1cccc(C(F)(F)F)c1,u,n,13µM,x,x,u
COC(=O)C1=C(c2cccc(OCc3ccccc3)c2)C[C@@H]2CC[C@H]1N2C(=O)NCc1cccc(F)c1,u,n,8.3µM,x,x,n
COc1ccc(CCC2(C)NC(=O)N(C(C)C(=O)N3c4ccccc4CC3C)C2=O)cc1 (centres undefined),u,n,13.1µM,x,x,n
CCc1ccc(-c2cc3c(=O)n(CC(=O)NCc4ccccc4F)ncn3n2)cc1,u,n,n,n,n,n
O=C(NCc1cc(C(F)(F)F)cc(C(F)(F)F)c1)C12CN(Cc3ccccc3)CC1C(c1cccc([N+](=O)[O-])c1)=NO2 (centres undefined),u,n,13.1µM,n,n,n
CN(C)Cc1csc(Nc2ccc(C(=O)c3ccccc3)cc2)n1,x,n,x,x,x,x
C[C@H]1CN(S(=O)(=O)c2c(F)cccc2F)CCN1S(=O)(=O)c1ccc2c(c1)OCCO2,x,x,x,n,n,x
CN(C)C(CNC(=O)C1CCN(S(=O)(=O)c2ccccc2C(F)(F)F)CC1)Cc1ccccc1 (centres undefined),9.28µM,n,u,x,x,n
